Compounds with a hit are over-represented: about 3.3% of the library has one in this group of screens.
rCAG RNA binder: binds r(CAG) RNA repeats | hit rate 1.3% among 370,000 | inhibition, % at 3 µM | r(CAG) RNA repeat, TO-PRO-1 dye displacement fluorescence | AID 651821;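 active means inhibition above the plate cutoff, the mean of all test compounds on that plate plus 3 SD, cut at about 35% in these data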;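 further: 0% = DMSO alone and 100% = 100 µM mitoxantrone as full dye displacement; higher means more dye released from RNA so lower well fluorescence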
ABHD5-PLIN5 inh: ABHD5-PLIN5 protein interaction inhibition; Q00G26+Q8WTS1; Split G. princeps luciferase complementation, luminescence, 4 h; inhibition, % at 4 µM; hit rate 0.78% among 360,000; AID 602281;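 active means inhibition above the mean inhibition across every tested compound plus 3 SD, cut at about 22% in these data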;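 further: 0% = DMSO only wells and the 100% control is not disclosed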
NOD2 RIPK2 PPI: inhibitors of human NOD2-RIPK2 interaction | AID 624267 | hit rate 0.38% among 360,000 | inhibition, % at 4.98 µM | O43353 | CHO BLA complementation NOD2-RIPK2, CCF4 ratio; in the data active means inhibition above about 21%;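 further: 0% = vehicle only and 100% = reference blocker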
PRMT1 FP inh: blocks human protein arginine methyltransferase 1. Q99873. recombinant PRMT1, activity-based probe fluorescence polarization. inhibition, % at 2.79 µM. hit rate 1.3% among 370,000. AID 652257;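 active means inhibition above about 21% made by adding two undisclosed values, limit read from the data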
TLR4 MyD88 comp: blocks binding of human TLR4 to MyD88; O00206+Q99836; HeLa CL3-4 TLR4/MyD88 BLA complementation, FRET ratio; inhibition, % at 8.4 µM; hit rate 0.18% among 200,000; AID 861; in the data active means inhibition above about 25%;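 further: 0% = vehicle and 100% = reference inhibitor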
Target sequence (O00206 whole entry, looked up): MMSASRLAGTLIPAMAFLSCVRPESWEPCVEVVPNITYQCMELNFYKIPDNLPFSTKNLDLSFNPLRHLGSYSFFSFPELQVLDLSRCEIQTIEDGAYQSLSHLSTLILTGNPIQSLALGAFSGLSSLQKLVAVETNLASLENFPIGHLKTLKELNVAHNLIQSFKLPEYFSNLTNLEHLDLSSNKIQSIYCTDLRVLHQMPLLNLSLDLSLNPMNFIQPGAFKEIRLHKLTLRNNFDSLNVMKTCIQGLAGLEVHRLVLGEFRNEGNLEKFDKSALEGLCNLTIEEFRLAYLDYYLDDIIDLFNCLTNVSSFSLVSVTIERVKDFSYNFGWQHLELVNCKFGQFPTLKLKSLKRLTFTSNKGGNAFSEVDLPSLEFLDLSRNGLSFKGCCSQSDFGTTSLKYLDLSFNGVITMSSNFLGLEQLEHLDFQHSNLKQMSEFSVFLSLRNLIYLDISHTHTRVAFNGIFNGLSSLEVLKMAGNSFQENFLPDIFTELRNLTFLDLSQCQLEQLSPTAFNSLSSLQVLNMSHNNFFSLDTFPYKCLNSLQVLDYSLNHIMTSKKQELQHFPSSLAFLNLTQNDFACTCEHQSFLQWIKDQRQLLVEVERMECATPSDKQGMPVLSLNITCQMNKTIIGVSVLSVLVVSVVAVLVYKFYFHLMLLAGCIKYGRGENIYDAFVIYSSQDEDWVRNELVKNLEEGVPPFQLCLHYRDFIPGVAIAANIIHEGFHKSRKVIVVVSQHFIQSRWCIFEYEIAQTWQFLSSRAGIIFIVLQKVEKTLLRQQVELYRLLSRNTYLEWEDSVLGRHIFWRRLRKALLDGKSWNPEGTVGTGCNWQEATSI
Target sequence (Q99836 whole entry, looked up): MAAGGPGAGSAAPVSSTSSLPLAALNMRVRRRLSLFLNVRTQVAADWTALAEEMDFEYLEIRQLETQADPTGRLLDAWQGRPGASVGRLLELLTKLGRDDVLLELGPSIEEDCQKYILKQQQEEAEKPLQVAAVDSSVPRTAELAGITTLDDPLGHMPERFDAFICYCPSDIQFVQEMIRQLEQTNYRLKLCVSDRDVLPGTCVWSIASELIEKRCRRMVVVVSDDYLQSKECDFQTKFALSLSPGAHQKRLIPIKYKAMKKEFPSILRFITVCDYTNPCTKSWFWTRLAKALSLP
TLR9-MyD88 inh: TLR9-MyD88 interaction inhibition | AID 504734 | Q9NR96+Q99836 | CHO BLA complementation TLR9-MyD88, CCF4 FRET ratio | hit rate 0.21% among 340,000 | inhibition, % at 4.98 µM;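 active means inhibition above the mean over all tested compounds plus 3 SD, cut at about 21% in these data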;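 further: 0% = DMSO only wells and 100% = clavulanate BLA inhibitor control wells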
PRMT1 inh conf: confirmation of human PRMT1 inhibitors; shares compounds with PRMT1 FP inh; recombinant His-PRMT1, activity-based probe fluorescence polarization; inhibition, % at 2.79 µM; hit rate 42% among 3,300; AID 687036;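 active means mean inhibition across replicates above the hit cutoff derived for the earlier primary screen, cut at about 22% in these data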
* marks the source's active call; other numbers are inactive results.

How did COCCCNc1nc2ccccc2nc1NS(=O)(=O)c1ccc(Cl)cc1 do in these assays?
rCAG RNA binder: 3; ABHD5-PLIN5 inh: -12; NOD2 RIPK2 PPI: -6; PRMT1 FP inh: -3; TLR9-MyD88 inh: -9

Results for O=[N+]([O-])c1cnc(Sc2ccncn2)c([N+](=O)[O-])c1 ?
rCAG RNA binder: 13; ABHD5-PLIN5 inh: -9; NOD2 RIPK2 PPI: -3; PRMT1 FP inh: 71*; TLR9-MyD88 inh: 5; PRMT1 inh conf: 90*

Results for CC(=O)c1cccc(NC(=O)CSc2ccc(-c3ccco3)nn2)c1 ?
rCAG RNA binder: 26; ABHD5-PLIN5 inh: 10; NOD2 RIPK2 PPI: -11; PRMT1 FP inh: 54*; TLR9-MyD88 inh: -2; PRMT1 inh conf: 66*

How did CN(C)S(=O)(=O)Nc1cc(F)cc(F)c1 do in these assays?
rCAG RNA binder: 0; ABHD5-PLIN5 inh: -6; NOD2 RIPK2 PPI: -8; PRMT1 FP inh: -1; TLR4 MyD88 comp: 1; TLR9-MyD88 inh: 1

How did O=C(O)CC(C(=O)Nc1ccc(Cl)cc1)N1CCCCCC1 (stereo not given) do in these assays?
rCAG RNA binder: 1; ABHD5-PLIN5 inh: 3; NOD2 RIPK2 PPI: 0; PRMT1 FP inh: -4; TLR9-MyD88 inh: 3

How did Cc1ccc(C2C3=C(CCCC3=O)Nc3[nH]c(=S)[nH]c(=O)c32)cc1 (stereo not given) do in these assays?
rCAG RNA binder: 17; ABHD5-PLIN5 inh: -23; NOD2 RIPK2 PPI: -3; PRMT1 FP inh: 17; TLR4 MyD88 comp: 1; TLR9-MyD88 inh: -3

How did COC(OC)c1nc(SCC(=O)Nc2cccc(Cl)c2)ncc1C(=O)O do in these assays?
rCAG RNA binder: 7; ABHD5-PLIN5 inh: -1; NOD2 RIPK2 PPI: 3; PRMT1 FP inh: 27*; TLR9-MyD88 inh: 14; PRMT1 inh conf: 3

Results for CC1=C(SCCC#N)S/C(=C2\SC(C)=C(SCCC#N)S2)S1 ?
rCAG RNA binder: 6; ABHD5-PLIN5 inh: -2; NOD2 RIPK2 PPI: -10; PRMT1 FP inh: 71*; TLR4 MyD88 comp: -19; TLR9-MyD88 inh: -9; PRMT1 inh conf: 47*

How did Cc1cccc(NC(=S)NCC(c2cccnc2)N(C)C)c1C (stereo not given) do in these assays?
rCAG RNA binder: -1; ABHD5-PLIN5 inh: -3; NOD2 RIPK2 PPI: 1; PRMT1 FP inh: 0; TLR4 MyD88 comp: -17; TLR9-MyD88 inh: 9

What do the screens show for `O=C(O)Cn1c2ccccc2c2n[nH]c(=S)nc21`?
rCAG RNA binder: 2; ABHD5-PLIN5 inh: -5; NOD2 RIPK2 PPI: -18; PRMT1 FP inh: 42*; TLR9-MyD88 inh: 5; PRMT1 inh conf: 85*

How did CC(C)n1nnnc1C1(C)CSCC(=O)N1Cc1cccc(F)c1 (stereo not given) do in these assays?
rCAG RNA binder: 7; PRMT1 FP inh: 3

How did CCOC(=O)NC1(NCc2ccccc2)Oc2ccccc2O1 do in these assays?
rCAG RNA binder: -6; ABHD5-PLIN5 inh: 3; NOD2 RIPK2 PPI: -8; PRMT1 FP inh: 26*; TLR4 MyD88 comp: 1; TLR9-MyD88 inh: -5; PRMT1 inh conf: 5

How did C=CCSC1=C(C#N)C(c2ccccc2Cl)CC(=O)N1 (stereo not given) do in these assays?
rCAG RNA binder: 2; ABHD5-PLIN5 inh: -13; NOD2 RIPK2 PPI: -9; PRMT1 FP inh: 46*; TLR4 MyD88 comp: -5; TLR9-MyD88 inh: -12; PRMT1 inh conf: 13

Results for CN(Cc1ccc(F)cc1)C(=O)c1cccc(OCc2ccccc2)c1 ?
rCAG RNA binder: -1; ABHD5-PLIN5 inh: 1; NOD2 RIPK2 PPI: 5; PRMT1 FP inh: 2; TLR9-MyD88 inh: 1

What do the screens show for `C=CCn1c(CSc2ccccc2[N+](=O)[O-])n[nH]c1=S`?
rCAG RNA binder: 34; ABHD5-PLIN5 inh: -17; NOD2 RIPK2 PPI: -11; PRMT1 FP inh: 25*; TLR9-MyD88 inh: -3; PRMT1 inh conf: 5

Results for O=C(COC(=O)/C=C/c1ccc(Br)o1)Nc1ccc2[nH]c(=O)[nH]c2c1 ?
rCAG RNA binder: 3; ABHD5-PLIN5 inh: 2; NOD2 RIPK2 PPI: 5; PRMT1 FP inh: -2; TLR9-MyD88 inh: 10

How did CNC(=O)C1C(=S)NC(N)=C(C#N)C1c1ccccc1 (stereo not given) do in these assays?
rCAG RNA binder: 1; ABHD5-PLIN5 inh: -25; NOD2 RIPK2 PPI: 6; PRMT1 FP inh: 61*; TLR4 MyD88 comp: 11; TLR9-MyD88 inh: 8; PRMT1 inh conf: 12

Results for COc1ccccc1NCC(O)Cn1c2ccccc2c2ccccc21 (stereo not given) ?
rCAG RNA binder: 3; ABHD5-PLIN5 inh: 4; NOD2 RIPK2 PPI: -3; PRMT1 FP inh: 1; TLR4 MyD88 comp: -5; TLR9-MyD88 inh: -4

What do the screens show for `CC1CCC2C(=O)N(c3ccc(S(=O)(=O)c4ccccc4)cc3)C(=O)C2C1` (stereo not given)?
rCAG RNA binder: 0; ABHD5-PLIN5 inh: -1; NOD2 RIPK2 PPI: -1; PRMT1 FP inh: 45*; TLR4 MyD88 comp: -8; TLR9-MyD88 inh: 10; PRMT1 inh conf: 5

How did CCN1C(=O)/C(=C2\SC(=S)N(CC3CCCO3)C2=O)c2ccccc21 (stereo not given) do in these assays?
TLR4 MyD88 comp: 10

How did Cc1[nH]c(SCC(=O)Nc2cc(S(C)(=O)=O)ccc2Cl)nc1Cc1ccccc1 do in these assays?
rCAG RNA binder: 10; ABHD5-PLIN5 inh: -3; NOD2 RIPK2 PPI: 0; PRMT1 FP inh: 26*; TLR9-MyD88 inh: 3; PRMT1 inh conf: 9

How did Cc1ccnc(SCC(=O)c2ccc([N+](=O)[O-])cc2)n1 do in these assays?
rCAG RNA binder: 0; ABHD5-PLIN5 inh: -1; NOD2 RIPK2 PPI: -2; PRMT1 FP inh: 3; TLR4 MyD88 comp: -2; TLR9-MyD88 inh: -6

What do the screens show for `CC(=NNC(=S)N1CC2CCC(CC2)C1)c1ccccn1`?
rCAG RNA binder: 1; ABHD5-PLIN5 inh: -9; NOD2 RIPK2 PPI: -6; PRMT1 FP inh: 37*; TLR9-MyD88 inh: -6; PRMT1 inh conf: -3

Results for COCCN=C1Sc2nc3ccc(C)cc3cc2CN1Cc1cccs1 ?
rCAG RNA binder: 6; ABHD5-PLIN5 inh: -13; NOD2 RIPK2 PPI: 2; PRMT1 FP inh: 20; TLR4 MyD88 comp: -14; TLR9-MyD88 inh: -12

What do the screens show for `CCO[C@H]1OC(C(=O)N2CCN(Cc3ccc4c(c3)OCO4)CC2)=C[C@@H](c2cn(C(C)=O)c3ccccc23)[C@@H]1CCCO`?
rCAG RNA binder: 7; ABHD5-PLIN5 inh: 5; NOD2 RIPK2 PPI: 1; PRMT1 FP inh: 0; TLR4 MyD88 comp: 4; TLR9-MyD88 inh: 1

Results for CCSc1nc2cc(S(=O)(=O)N3CCOCC3)ccc2o1 ?
rCAG RNA binder: 1; ABHD5-PLIN5 inh: -5; NOD2 RIPK2 PPI: 1; PRMT1 FP inh: 19; TLR9-MyD88 inh: -5

Source: PubChem
